# Test results published in the supplement of paper PMC6411743.
# ± gives the standard deviation of the averaged measurements. The full data set covers some 6,200 targets. This sample favours those with the largest changes.
# Columns and labels:
# Assay in all cases: NP40-soluble protein abundance relative to vehicle (solubility fold change) (ratio); higher = more soluble protein in presence of AMP-PNP
# [1] = target: T1, DDX52 (UniProt Q9Y2R4)
# T1 sequence (whole entry): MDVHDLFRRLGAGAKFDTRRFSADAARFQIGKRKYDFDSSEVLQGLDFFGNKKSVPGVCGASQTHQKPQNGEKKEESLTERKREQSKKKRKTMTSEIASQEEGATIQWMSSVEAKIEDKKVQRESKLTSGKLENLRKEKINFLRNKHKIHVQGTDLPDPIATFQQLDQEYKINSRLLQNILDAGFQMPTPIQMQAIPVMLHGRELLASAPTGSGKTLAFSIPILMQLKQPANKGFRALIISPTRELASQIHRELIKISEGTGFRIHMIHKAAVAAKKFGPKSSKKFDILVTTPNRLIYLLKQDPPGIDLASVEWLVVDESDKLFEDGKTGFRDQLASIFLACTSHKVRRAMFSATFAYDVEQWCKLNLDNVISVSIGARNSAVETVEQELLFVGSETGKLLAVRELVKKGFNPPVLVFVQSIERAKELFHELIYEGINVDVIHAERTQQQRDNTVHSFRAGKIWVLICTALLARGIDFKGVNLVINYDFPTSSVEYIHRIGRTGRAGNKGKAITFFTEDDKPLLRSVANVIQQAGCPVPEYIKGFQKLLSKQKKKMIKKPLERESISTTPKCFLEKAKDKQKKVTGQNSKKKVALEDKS
# In short: (§1)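 In three independent experiments, Jurkat crude lysate made by Dounce homogenisation was treated for 10 min at room temperature and then 3 min at 37 °C with eight concentrations ranging from 0.1 to 10 mM. It was then solubilised with 0.8% NP40 plus benzonase for 60 min at 4 °C and ultracentrifuged. The supernatant was TMT-labelled for LC-MS/MS, and each value is the fold change against the detergent-processed vehicle for the same replicate, using vsn-normalised intensities.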
# [2] = target: T2, NKIRAS1 (UniProt Q9NYS0)
# T2 sequence (whole entry): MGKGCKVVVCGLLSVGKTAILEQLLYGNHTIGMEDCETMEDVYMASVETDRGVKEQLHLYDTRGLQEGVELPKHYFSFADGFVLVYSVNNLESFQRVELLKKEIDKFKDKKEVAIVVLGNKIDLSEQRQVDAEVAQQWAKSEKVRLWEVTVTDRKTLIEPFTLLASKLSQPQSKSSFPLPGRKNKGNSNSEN
# In short: as §1
# [3] = target: T3, POLG2 (UniProt Q9UHN1)
# T3 sequence (whole entry): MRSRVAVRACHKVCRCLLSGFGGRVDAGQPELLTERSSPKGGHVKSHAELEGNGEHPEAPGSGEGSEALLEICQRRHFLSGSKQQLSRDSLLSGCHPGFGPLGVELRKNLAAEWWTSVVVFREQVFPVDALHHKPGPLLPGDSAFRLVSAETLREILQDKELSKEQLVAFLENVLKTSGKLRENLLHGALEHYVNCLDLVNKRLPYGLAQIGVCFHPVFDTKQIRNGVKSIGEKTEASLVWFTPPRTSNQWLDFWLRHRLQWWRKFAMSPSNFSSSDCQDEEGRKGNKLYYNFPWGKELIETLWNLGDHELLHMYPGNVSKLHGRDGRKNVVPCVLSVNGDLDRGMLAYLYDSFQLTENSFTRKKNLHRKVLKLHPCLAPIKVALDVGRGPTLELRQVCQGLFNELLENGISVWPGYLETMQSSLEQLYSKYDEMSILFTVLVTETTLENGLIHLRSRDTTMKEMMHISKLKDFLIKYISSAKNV
# In short: as §1
# [4] = target: T4, PRKRIP1 (UniProt Q9H875)
# T4 sequence (whole entry): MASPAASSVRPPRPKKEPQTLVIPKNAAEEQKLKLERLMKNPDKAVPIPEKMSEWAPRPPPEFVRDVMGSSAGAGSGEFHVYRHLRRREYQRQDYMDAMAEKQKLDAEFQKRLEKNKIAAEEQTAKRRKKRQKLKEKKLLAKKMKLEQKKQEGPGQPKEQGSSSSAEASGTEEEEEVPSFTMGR
# In short: as §1
# [5] = target: T5, SNX6 (UniProt Q9UNH7)
# T5 sequence (whole entry): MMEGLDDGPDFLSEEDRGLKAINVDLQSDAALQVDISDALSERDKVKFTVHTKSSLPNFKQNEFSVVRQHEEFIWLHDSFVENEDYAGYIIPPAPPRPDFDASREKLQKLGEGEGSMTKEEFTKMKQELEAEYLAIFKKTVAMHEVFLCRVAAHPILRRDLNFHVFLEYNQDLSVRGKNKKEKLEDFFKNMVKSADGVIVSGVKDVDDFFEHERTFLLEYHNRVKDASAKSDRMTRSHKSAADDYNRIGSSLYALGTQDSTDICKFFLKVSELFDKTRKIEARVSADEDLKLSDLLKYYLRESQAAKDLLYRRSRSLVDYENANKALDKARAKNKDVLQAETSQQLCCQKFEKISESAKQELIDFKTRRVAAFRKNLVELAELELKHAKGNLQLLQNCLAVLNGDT
# In short: as §1
# [6] = target: T6, TFIP11 (UniProt Q9UBB9)
# T6 sequence (whole entry): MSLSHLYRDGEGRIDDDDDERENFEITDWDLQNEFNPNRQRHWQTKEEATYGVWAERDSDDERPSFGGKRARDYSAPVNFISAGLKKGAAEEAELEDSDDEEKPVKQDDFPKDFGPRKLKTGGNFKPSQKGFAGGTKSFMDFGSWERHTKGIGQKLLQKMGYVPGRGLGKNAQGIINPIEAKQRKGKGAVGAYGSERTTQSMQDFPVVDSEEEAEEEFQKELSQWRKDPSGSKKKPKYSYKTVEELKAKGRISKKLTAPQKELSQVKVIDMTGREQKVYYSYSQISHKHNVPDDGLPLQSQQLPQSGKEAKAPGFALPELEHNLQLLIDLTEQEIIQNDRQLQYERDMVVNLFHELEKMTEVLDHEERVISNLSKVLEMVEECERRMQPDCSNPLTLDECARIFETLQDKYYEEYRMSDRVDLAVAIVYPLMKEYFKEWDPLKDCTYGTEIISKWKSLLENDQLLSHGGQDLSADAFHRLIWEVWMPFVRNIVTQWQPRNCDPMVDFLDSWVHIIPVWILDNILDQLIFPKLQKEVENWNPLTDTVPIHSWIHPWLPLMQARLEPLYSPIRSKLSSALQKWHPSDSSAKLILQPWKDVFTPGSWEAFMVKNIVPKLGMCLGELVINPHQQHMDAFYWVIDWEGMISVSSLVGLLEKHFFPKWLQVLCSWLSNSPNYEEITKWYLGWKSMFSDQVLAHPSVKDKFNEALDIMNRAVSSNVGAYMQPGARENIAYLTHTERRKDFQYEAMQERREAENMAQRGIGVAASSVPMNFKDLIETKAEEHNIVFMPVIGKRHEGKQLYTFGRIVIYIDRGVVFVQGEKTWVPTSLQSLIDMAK
# In short: as §1
# [7] = target: T7, UniProt Q9BY77|Q9BY77-2
# T7 sequence (whole entry): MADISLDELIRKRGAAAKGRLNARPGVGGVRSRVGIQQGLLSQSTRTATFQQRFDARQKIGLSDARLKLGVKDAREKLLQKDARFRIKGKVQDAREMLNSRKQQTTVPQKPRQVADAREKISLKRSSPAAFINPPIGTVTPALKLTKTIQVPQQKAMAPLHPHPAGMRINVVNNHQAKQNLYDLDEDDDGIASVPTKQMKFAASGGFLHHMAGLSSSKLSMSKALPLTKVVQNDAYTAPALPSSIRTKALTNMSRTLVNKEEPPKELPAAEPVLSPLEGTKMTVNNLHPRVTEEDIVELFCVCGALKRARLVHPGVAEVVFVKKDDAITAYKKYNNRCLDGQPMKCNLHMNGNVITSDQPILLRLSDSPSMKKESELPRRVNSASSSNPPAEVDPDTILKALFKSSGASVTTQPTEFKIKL
# In short: as §1
smiles,measurement,setting,value
Nc1ncnc2c1ncn2[C@@H]1O[C@H](COP(=O)(O)OP(=O)(O)NP(=O)(O)O)[C@@H](O)[C@H]1O [adenylyl imidodiphosphate],NP40-soluble protein abundance,[1]; concentration: 1mM,1.08 ± 0.094
same,NP40-soluble protein abundance,[1]; concentration: 2mM,1.1 ± 0.047
same,NP40-soluble protein abundance,[1]; concentration: 4mM,1.18 ± 0.07
same,NP40-soluble protein abundance,[1]; concentration: 6mM,1.22 ± 0.038
same,NP40-soluble protein abundance,[1]; concentration: 8mM,1.28 ± 0.055
same,NP40-soluble protein abundance,[1]; concentration: 10mM,1.39 ± 0.046
same,NP40-soluble protein abundance,[2]; concentration: 1mM,1 ± 0.033
same,NP40-soluble protein abundance,[2]; concentration: 2mM,1.025 ± 0.0079
same,NP40-soluble protein abundance,[2]; concentration: 4mM,0.981 ± 0.024
same,NP40-soluble protein abundance,[2]; concentration: 6mM,0.988 ± 0.027
same,NP40-soluble protein abundance,[2]; concentration: 8mM,1 ± 0.018
same,NP40-soluble protein abundance,[2]; concentration: 10mM,0.9796 ± 0.0011
same,NP40-soluble protein abundance,[3]; concentration: 1mM,0.994 ± 0.073
same,NP40-soluble protein abundance,[3]; concentration: 2mM,1.03 ± 0.056
same,NP40-soluble protein abundance,[3]; concentration: 4mM,0.996 ± 0.072
same,NP40-soluble protein abundance,[3]; concentration: 6mM,1.06 ± 0.051
same,NP40-soluble protein abundance,[3]; concentration: 8mM,1.07 ± 0.043
same,NP40-soluble protein abundance,[3]; concentration: 10mM,1.05 ± 0.021
same,NP40-soluble protein abundance,[4]; concentration: 1mM,1.03 ± 0.053
same,NP40-soluble protein abundance,[4]; concentration: 2mM,1.14 ± 0.12
same,NP40-soluble protein abundance,[4]; concentration: 4mM,1.1 ± 0.11
same,NP40-soluble protein abundance,[4]; concentration: 6mM,1.14 ± 0.073
same,NP40-soluble protein abundance,[4]; concentration: 8mM,1.16 ± 0.1
same,NP40-soluble protein abundance,[4]; concentration: 10mM,1.15 ± 0.15
same,NP40-soluble protein abundance,[5]; concentration: 1mM,0.992 ± 0.031
same,NP40-soluble protein abundance,[5]; concentration: 2mM,1.03 ± 0.12
same,NP40-soluble protein abundance,[5]; concentration: 4mM,0.991 ± 0.069
same,NP40-soluble protein abundance,[5]; concentration: 6mM,1.03 ± 0.076
same,NP40-soluble protein abundance,[5]; concentration: 8mM,1 ± 0.077
same,NP40-soluble protein abundance,[5]; concentration: 10mM,1.03 ± 0.079
same,NP40-soluble protein abundance,[6]; concentration: 1mM,1.01 ± 0.028
same,NP40-soluble protein abundance,[6]; concentration: 2mM,1.01 ± 0.033
same,NP40-soluble protein abundance,[6]; concentration: 4mM,1.07 ± 0.042
same,NP40-soluble protein abundance,[6]; concentration: 6mM,1.08 ± 0.05
same,NP40-soluble protein abundance,[6]; concentration: 8mM,1.09 ± 0.015
same,NP40-soluble protein abundance,[6]; concentration: 10mM,1.13 ± 0.039
same,NP40-soluble protein abundance,[7]; concentration: 1mM,1 ± 0.038
same,NP40-soluble protein abundance,[7]; concentration: 2mM,1.06 ± 0.064
same,NP40-soluble protein abundance,[7]; concentration: 4mM,1.04 ± 0.042
